# Compound activity: PubChem BioAssay, National Center for Advancing Translational Sciences (NCATS)
# BAZ2B inh = qHTS Assay for Inhibitors of BAZ2B; AlphaScreen BAZ2B-H3K14Ac peptide displacement; Potency, µM (titrated, usually from 114 µM), for inactives: at the highest dose activity change, negative = inhibition, hits mostly inhibitors; 360,000 tested, 4.4% active; AID 504333, 2011; also: % is scaled to controls: 0 for no effect and ±100 for the full control effect; nearly all actives have a fitted effect of over 60% in size
#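 AlphaScreen luminescence quantifies BAZ2B engagement of H3K14Ac peptide; the protein and biotinylated peptide are both at 50 nM final, buffer PBS pH 7.4 with 0.01% Tween-20, all steps at room temperature.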
# Sfp PPTase inh = qHTS Assay for Inhibitors of Bacillus subtilis Sfp phosphopantetheinyl transferase (PPTase); AID 1490, 2009; Potency, µM, inactives show largest response in the series, negative = inhibition, actives largely listed as inhibitors; Biochemical Sfp PPTase activity, qHTS; 310,000 tested, 3.5% active; 4'-phosphopantetheinyl transferase ffp (Bacillus subtilis), Q9F4F7;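 also: the enzyme is Sfp with the accession as filed and its product quenches rhodamine fluorescence; 0% = enzyme reaction without inhibitor and -100% = no enzyme wells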
#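 After 15 min at room temperature with compound, 15 nM Sfp received 5 uM rhodamine-CoA plus 12.5 uM BHQ-2-ybbR (50 mM Hepes pH 7.6, 10 mM MgCl2). Rate came from the fluorescence difference over 30 min, ex 525/em 598 nm.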
# G9a block = qHTS Assay for Inhibitors of Histone Lysine Methyltransferase G9a; Histone-lysine N-methyltransferase EHMT2 (Homo sapiens), Q96KQ7; G9a H3K9 monomethylation, AlphaScreen, 2 h; Potency, µM (series often up to 102 µM), without a hit: at the top dose activity, negative = inhibition, most hits filed as inhibitors; 350,000 tested, 8.8% active; AID 504332, 2011; also: % is scaled to controls: 0 for no effect and ±100 for the full control effect; nearly all actives have a fitted effect of over 75% in size
#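 Chemiluminescent proximity detection of H3K9 monomethylation, read after 10 min bead incubation in the dark. Reaction: 20 nM G9a, 500 nM biotin-H3K9 peptide, 20 uM SAM cofactor, 2 h, room temperature, following 15 min enzyme-compound preincubation.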
# HP1b binding inh = HTS for Inhibitors of HP1-beta Chromodomain Interactions with Methylated Histone Tails; Chromobox protein homolog 1 (Homo sapiens), P83916; AlphaScreen HP1-beta / biotin-H3K9me3 peptide binding; Potency, µM (series often up to 114 µM), for the others: top-dose activity change, negative = inhibition, hits mostly inhibitors; 390,000 tested, 0.56% active; AID 540317, 2011; also: nearly all actives have a fitted effect of over 70% in size
#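 HP1-beta protein (50 nM final) preincubated 30 min at room temperature with biotinylated H3(1-18)K9me3 peptide (50 nM) in PBS pH 7.4, 0.01% Tween-20, then compound added for 30 min. AlphaScreen streptavidin donor/nickel chelate acceptor beads (10 ug/mL final), 30 min dark, luminescence read.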
# JMJD2A Tudor inh = qHTS Assay for Inhibitors of JMJD2A-Tudor Domain | Lysine-specific demethylase 4A (Homo sapiens), O75164 | AlphaScreen JMJD2A-Tudor / H3K4me3 peptide binding | Potency, µM (series often up to 114 µM), inactives show at the highest dose activity change, negative = inhibition, hits mostly inhibitors | 390,000 tested, 4.4% active; also: % is scaled to controls: 0 for no effect and ±100 for the full control effect; nearly all actives have a fitted effect of over 50% in size
# L3MBTL1 block = qHTS Assay for the Inhibitors of L3MBTL1 | Lethal(3)malignant brain tumor-like protein 1 (Homo sapiens), Q9Y468 | AlphaScreen L3MBTL1–H3K9me1 peptide binding | Potency, µM (highest dose often 57.1 µM), without a hit: at the top dose activity, negative = inhibition, hits mostly inhibitors | 230,000 tested, 0.66% active | AID 485360, 2010; also: % is scaled to controls: 0 for no effect and ±100 for the full control effect; nearly all actives have a fitted effect of over 60% in size
#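 Read-out is AlphaScreen signal from streptavidin donor and nickel chelate acceptor beads (10 ug/mL final each) bridging L3MBTL1 (50 nM) and biotinylated K9-monomethylated H3(1-15) peptide (75 nM), after 30 min compound exposure at room temperature.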
# Starred values were filed as active, the others as inactive; ? = inconclusive; . = no result given; [ ] = another dose, or the depositor's remark. A selection: hits, their analogues and other compounds. The true share with any hit is near 12%. Calls follow the shape of the dose curve; as a rule, active = well fitted curve in the direction sought with a large enough effect; inconclusive = small, poorly fitted or top-dose-only effect, or another doubt; inactive = no such curve, though single readings can be large; an effect the other way counts as inactive or inconclusive. Potency is read from the fitted curve at half-maximal effect.
SMILES,BAZ2B inh,Sfp PPTase inh,G9a block,HP1b binding inh,JMJD2A Tudor inh,L3MBTL1 block
CC1=NN(c2ccccc2)C(=O)/C1=C\c1cn(-c2ccccc2)nc1C,.,10.5%,?,8.91µM*,?,-23.7%
CCn1cc(C(=O)O)c(=O)c2cc(F)c(N3CCN(C(=S)NC(=O)c4ccccc4F)CC3)cc21,?,-1.3%,?,7.1%,?,.
Fc1ccc(Nc2ncnc3onc(-c4ccc(Cl)cc4)c23)cc1Cl,6.5%,.,26.7%[59 µM],101.8%,18.9%,.
COc1ccc(OC)c(NC(=O)Cn2c(=O)cc(-c3ccccc3)c3c(C)nn(C)c32)c1,-26.5%,.,-4.3%[59 µM],0.0%,?,.
CS(=O)(=O)Nc1cccc(-c2cn3c(n2)SCC3)c1,-33.9%,9.3%,-32.4%,?,56.2µM*,.
N#Cc1cc(C#N)c(SCC(=O)N2CC(=O)Nc3ccccc32)nc1N,-0.8%,.,?,41.9%,-25.8%,-4.2%
Fc1ccc(NC(=S)Nc2cccc3ccccc23)cc1F,-23.0%,-16.8%,-47.7%,5.0%,-6.2%,.
CCN(CC)S(=O)(=O)c1ccc2oc(SCC(=O)Nc3cc(C)on3)nc2c1,6.3%,.,7.1%[0.501 µM],-56.1%,?,6.4%
CCN(Cc1ccccc1)C(=O)Cn1c(=O)n(-c2ccc(C)c(C)c2)c(=O)c2c(C)c(C)sc21,-21.0%,.,-44.2%[59 µM],22.7%,-23.5%,.
Cc1ccc(C(=O)Nc2ccc(-n3c(C)nc4ccccc4c3=O)cc2)cc1[N+](=O)[O-],13.5%,.,0.4%[59 µM],55.4%,-28.2%,.
Cc1ccc(NC(=O)C(=O)c2cc(C)n(-c3ccc(F)cc3)c2C)cc1C,?,.,-33.2%[59 µM],-10.7%,-21.9%,.
COc1ccccc1/C=C/C=N/N1CCN(Cc2ccccc2)CC1,31.6µM*,-17.9%,11.2µM*,13.7%,-17.4%,?
COc1ccccc1/C=C1\SC(=O)N(CCC(=O)NCCCn2ccnc2)C1=O,?,3.3%,.,25.6%,-3.6%,.
Cc1ccc(-n2nnnc2SCC(=O)NCCc2ccccc2)cc1C,3.9%,.,-2.9%[59 µM],34.4%,5.6%,.
CCCCNC(=O)c1cnc2sc(N3CCCCCC3)nn2c1=O,-1.5%,.,6.4%[59 µM],52.1%,-15.0%,.
Cc1cc(C)cc(N=c2c([N+](=O)[O-])nn(-c3cccc(Cl)c3)n2O)c1,?,-4.6%,39.8µM*,-33.4%,?,.
O=C(NCCc1nc2ccccc2n1CCOc1ccc2ccccc2c1)C1CCCCC1,.,.,.,5.1%[57 µM],-29.2%[57.1 µM],.
CCOc1ccc(-n2c(=O)c3c(C)c(C)sc3n(CC(=O)c3ccccc3)c2=O)cc1,10.6%,.,-3.3%[59 µM],55.6%,-4.8%,.
CC(C)(C)NC(=O)Nc1ccc(Cn2cc(C(F)(F)F)ccc2=O)cc1,2.4%,17.2%,8.3%,-4.7%,31.6µM*,31.5%
CC1(C)Cc2c(sc(NC(=O)C(=O)N3CCCC3)c2C(N)=O)CO1,-34.2%,-28.8%,50.1µM*,25.3%,-33.6%,.
Cc1nn(C(C)C(=O)NC2CCCCC2)c(=O)c2c1sc1ccccc12 (stereo not drawn),-27.4%,.,?,25.5%,-34.1%,.
COc1ccc(-n2ncc(C(=O)N3CCN(Cc4ccccc4)CC3)c2C2CCN(C(=O)OC(C)(C)C)CC2)cc1,-0.1%[57.1 µM],.,?,-2.9%,-18.8%,.
Cn1c(SCC(=O)NNC(=O)Cc2ccccc2)nc2ccccc2c1=O,-7.4%,-18.1%,15.8%,-11.2%,22.4µM*,7.6%
CC(=O)c1ccc(-c2ccc(C(=O)NCC3CCCO3)o2)cc1 (stereo not drawn),3.5%,.,79.4µM*,33.7%,-15.2%,1.8%
CC(C(=O)Nc1ccc(C(F)(F)F)cc1)N(C)CC(=O)N1CCN(Cc2ccccc2)CC1 (stereo not drawn),.,.,.,20µM*,0.891µM*,-4.8%
SMILES,BAZ2B inh,Sfp PPTase inh,G9a block,HP1b binding inh,JMJD2A Tudor inh,L3MBTL1 block
O=S(=O)(Nc1ccc(-c2ccc3nncn3n2)cc1)c1cccs1,-0.7%,.,1.7%,-8.0%,-15.4%,5.6%
Cc1ccc(-n2nnnc2SCC(=O)Nc2ccc(N3CCN(C)CC3)cc2)c(C)c1,?,-6.6%,50.1µM*,54.6%,6.6%,.
O=C(Cc1ccccc1)Nc1ccccc1N1CCCC1,-34.7%,-0.2%,56.2µM*,11.8%,-30.2%,-15.5%
CCCCCC/C=C/c1ccc(OC)c(C2C3C=CCC(C)C3C(=O)N2Cc2ccccc2)c1 (stereo not drawn),.,5.4%,.,45.8%,6.9%,.
CS(=O)(=O)c1cc([N+](=O)[O-])c(Sc2nc3ccccc3[nH]2)c([N+](=O)[O-])c1,-29.3%,12.6µM*,?,?,?,.
CCCCCOC(=O)c1[nH]c2c(c1C)C(=O)C(C(=O)OC)C(C)C2 (stereo not drawn),1.3%,-15.3%,?,-11.3%,14.1µM*,.
COc1ccc(-c2cc(C(F)(F)F)nc(-n3cc(Br)cn3)n2)cc1,22.8%,22.4µM*,7.7%[12.7 µM],35.4%,-3.5%,.
Cc1ccn2c(Nc3ccc4c(c3)OCO4)c(-c3ccco3)nc2c1,-36.7%,.,4.47µM*,?,?,.
CN(C)CCN(C(=O)/C=C/c1cccs1)c1nc2c(F)cc(F)cc2s1,?,-16.8%,?,?,39.8µM*,-1.3%
NC(=O)c1ccccc1NC(=S)NC(=O)CCc1ccccc1,-5.9%,28.2µM*,4.47µM*,?,79.4µM*,2.1%
O=C(O)c1cc2n(n1)CCN(Cc1ccccc1Cl)C2=O,?,13.2%,50.1µM*,29.6%,-3.8%[11.4 µM],.
COc1cc(CCC(=O)Oc2ccc(C(C)=O)cc2)cc(OC)c1OC,-4.5%,-4.2%,70.8µM*,33.2%,-4.8%,0.1%
COc1ccc(-c2n[nH]c(C)c2-c2cc(OC)ccc2O)cc1,-33.4%,39.8µM*,?,11.7%,-34.8%,.
Cc1ccc(CN(CC(=O)NC2CCCC2)C(=O)CSc2nnc(COc3ccccc3)o2)cc1,47.0%,-4.6%,31.6µM*,?,-27.1%,4.5%
COC(=O)N1C2CC3(C)CC(=O)CC1(C)C3c1ccccc12 (stereo not drawn),.,-1.3%,.,.,.,.
COc1ccc(OC)c(C(=O)c2c(N)c(-c3nc(-c4ccc(C)c(C)c4)cs3)c3ccccn23)c1,-0.6%,.,-2.1%[59 µM],29.9%,-16.4%,.
COc1ccccc1NC(=O)CSc1nc(-c2ccccc2F)nc2cc(=O)[nH]n12,?,.,-15.6%[59 µM],-15.1%,-31.5%,.
O=C(Nc1cccs1)OCCN1CCN(Cc2ccccc2)CCC1=O,1.3%,-7.7%,44.7µM*,35.3%,-13.5%,0.9%
CN(C(=O)Cn1nnc(-c2ccc(S(C)(=O)=O)cc2)n1)c1ccccc1,-8.7%,.,-21.0%[59 µM],21.7%,-2.2%,.
CCn1c2ccccc2c2nnc(SCc3ccccc3)nc21,10.0%,-12.0%,22.8%,69.6%,9.0%,7.0%
